High-throughput results: PubChem BioAssay, National Center for Advancing Translational Sciences (NCATS)
Only some compounds are listed: those with a hit (about 15% of all), similar ones and a draw of the others.
Sm TGR inh = inhibitors of Schistosoma mansoni thioredoxin glutathione reductase; AID 485364; purified TGR, DTNB reduction, TNB absorbance 405 nm; Potency, µM (highest dose often 114 µM), actives largely listed as inhibitors; Q962Y6; 360,000 tested, 3% active; note: nearly all actives have a fitted effect of over 60% in size
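Kinetic colorimetric format: TGR-catalysed, NADPH-driven DTNB reduction monitored via TNB absorbance. Enzyme dispensed at 20 nM; compound exposure 15 min at room temperature before reaction start.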
SARS PLP yeast = SARS-CoV PLP inhibition in yeast. S. cerevisiae expressing SARS-CoV PLpro, growth rescue. Potency, µM (doses to about 32.9 µM), usual class: activators. 330,000 tested, 0.19% active. AID 485353; calls by dose curve; note: nearly all actives have a fitted effect of over 55% in size
HCMV antiviral = human cytomegalovirus inhibition; HFF cells, HCMV-luciferase reporter, 72 h; active compounds read low; activity change, negative = inhibition, % at 57.5 µM; 410,000 tested, 4.5% active; in the data active = activity change below about -60%; inconclusive = no clear call, values can overlap the other calls; inactive = above about -39%
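Compounds were evaluated in HFFs infected with an HCMV luciferase reporter virus (MOI 1 PFU/cell). Luciferase in lysates collected 72 h post infection served as the replication measure.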
Pf growth 48h = P. falciparum growth inhibition at 48 hours (one generation); P. falciparum luciferase growth in erythrocytes, 48 h; Potency, µM (highest dose often 28.7 µM), hits mostly inhibitors; 310,000 tested, 5.9% active
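Erythrocytes infected with P. falciparum carrying an integrated firefly luciferase reporter (2% hematocrit, 0.1% parasitemia final) were exposed to compounds in RPMI 1640 with 0.5% Albumax at 37 C, 5% CO2. Growth inhibition was scored as reduced luminescence.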
Pf growth 96h = P. falciparum growth inhibition at 96 hour, primary screen for plastid delayed-death inhibitors | P. falciparum luciferase reporter growth, 96 h | Potency, µM (titrated, usually from 28.7 µM), actives largely listed as inhibitors | 320,000 tested, 6.9% active | AID 504834
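Infected RBCs, 2% Hct / 0.05% parasitemia final; luciferase-reporter P. falciparum; cpd 96 h, 37 C, 5% CO2; luciferase detection reagent; luminescence.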
HCV inhibitor = inhibitors of hepatitis C virus infection; Huh7.5.1 HCVcc-Cre infection, luciferase reporter, 44 h; Potency, µM (top dose mostly 41.8 µM), most hits filed as inhibitors; 340,000 tested, 3.4% active; AID 651820
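Reporter virus HCVcc-Cre (~0.5 moi) infects cells exposed to compound; seeding density 1,000 cells/well with 4 h settling beforehand. Luminescence, 15 sec read, taken 44 h post-infection following a 15 min RT substrate incubation.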
Hits are given with their value; . = inactive; ? = inconclusive; / = no result shown; + = active, no number; [ ] = remark or other dose. Unless noted, calls come from the whole dose curve; as a rule, active = well fitted curve in the direction sought with a large enough effect; inconclusive = small, poorly fitted or top-dose-only effect, or another doubt; inactive = no such curve, though single readings can be large; an effect the other way counts as inactive or inconclusive.

SMILES	Sm TGR inh	SARS PLP yeast	HCMV antiviral	Pf growth 48h	Pf growth 96h	HCV inhibitor
O=C(c1cccs1)N1CCc2ccccc2C1	.	.	?	.	.	.
O=S(=O)(c1cccc(F)c1)N1CCN(c2nc(-c3cccnc3)nc3ccccc23)CC1	/	.	.	/	/	?
CCC1CCCCN1Cc1nc2c(c(=O)n(C)c(=O)n2C)n1CCCc1ccccc1 (configuration not stated)	.	.	.	?	?	.
COc1ccc(C(c2nnnn2-c2ccc(OC)cc2)N2CCC(n3c(=O)[nH]c4ccccc43)CC2)cc1 (configuration not stated)	/	/	-60.7	/	/	/
C(#Cc1ccccc1)C[N+]1(CC#Cc2cccc3ccccc23)CCCC1	?	.	-100	2.6µM	?	?
Cc1ccccc1Cn1c(CN2CCN(C(=O)c3ccco3)CC2)nc2c1c(=O)n(C)c(=O)n2C	.	.	.	?	?	.
CCCCNc1nnc(SCC(=O)c2c[nH]c3ccccc23)s1	.	.	.	10.4µM	8.28µM	.
Cc1ccc(NC(=O)C(OC(=O)c2ccc(F)cc2)c2ccccc2)cc1Cl (configuration not stated)	.	.	.	?	.	.
CCCCOc1ccc(C2C(=O)N(C3CCCCC3)CC(=O)N2C2CCCCC2)cc1 (configuration not stated)	.	/	.	/	/	/
CN1CCN(Cc2cc(=O)n3ccsc3n2)CC1	.	.	-89	.	?	.
C#CC[N+]1(CC#Cc2cccc3ccccc23)CCOCC1	28µM	.	.	3.7µM	.	.
O=C(Nc1ccc(S(=O)(=O)N2CCOCC2)cc1)c1ccc(F)cc1	.	.	.	.	?	.
CCn1c(=O)c(C(=O)CN2CCN(S(=O)(=O)c3ccc(C)cc3C)CC2)c(N)n(Cc2ccccc2)c1=O	.	.	.	?	8.28µM	?
CCOC(=O)c1sc(NC(=O)c2ccccc2)cc1C	.	.	.	/	?	?
CCOc1ccccc1CNC(=O)c1ccc(NC(=O)N2CCSc3ncccc32)cc1	.	/	+	/	/	/
COc1cc2c(cc1OC)CN(C(=O)c1cc(S(=O)(=O)N3CCOCC3)c(Cl)cc1Cl)CC2	.	.	/	?	5.22µM	25.1µM
COC(=O)CCC(=O)c1oc2ccccc2c1NC(=O)CCCN1C(=O)c2ccccc2C1=O	.	.	.	.	9.28µM	.
CC(=O)Nc1ccc(S(=O)(=O)N[C@@H](C)C(=O)OCC(=O)c2ccc(C)cc2)cc1	/	.	.	/	/	.
O=C1NCN(c2ccccc2)C12CCN(C(c1cc3ccccc3o1)c1nnnn1C1CCCC1)CC2 (configuration not stated)	/	/	.	/	/	/
CCc1nc(-c2ccc(OC)c(OC)c2)cc2cc(OC)c(OC)cc12	.	.	.	.	9.3µM	3.2µM
O=C1c2ccccc2S(=O)(=O)N1Cc1cc(=O)n2ccsc2n1	.	?	.	?	13µM	.
COc1ccc(NC(=O)CN2C(=O)C(C)Oc3ccccc32)cc1OC (configuration not stated)	.	.	.	.	?	.
CCCCCCCCCCCCCCCC[N+](C)(C)Cc1ccc(F)cc1	/	/	-89.3	/	/	.
CCN(C(=O)c1coc(=O)c2ccccc12)c1ccccc1C	.	/	.	/	/	/
O=C(CCl)NCc1cc(-c2ccc(Cl)cc2)no1	32µM	.	-113	2.1µM	2.9µM	11µM
SMILES	Sm TGR inh	SARS PLP yeast	HCMV antiviral	Pf growth 48h	Pf growth 96h	HCV inhibitor
CCOC(=O)C1=C(Cn2cnc3ccccc32)NC(=O)NC1c1ccc(OC)cc1 (configuration not stated)	.	.	.	/	?	.
COc1ccc(C(=O)N/N=C/c2ccc3cccc(OCc4ccccc4)c3n2)cc1	.	.	.	?	.	8.9µM
Cc1noc(C)c1COC(=O)c1ccc(S(=O)(=O)NCc2ccco2)cc1	40µM	.	.	.	?	?
COc1ccc(N2CCN(S(=O)(=O)c3cc(Br)cc4c3N(C(=O)C3CC3)CC4)CC2)cc1	.	/	.	/	/	/
Cc1cccc(C)c1-n1nnnc1C(c1cccs1)N1CCC(n2c(=O)[nH]c3ccccc32)CC1 (configuration not stated)	/	/	-76.8	/	/	/
CCCCN(CC)CCNC(=O)c1cc2c(=O)n(CC)c3ccccc3c2s1	.	.	.	?	.	2.5µM
CCCCN(C)S(=O)(=O)c1cc(Br)cc2c1N(C(=O)C1CC1)CC2	.	.	/	4.7µM	?	?
CCOC(CNC(=O)c1cc2c(=O)n(CC)c3ccccc3c2s1)OCC	.	.	.	.[0.00184 µM]	.	?
O=C(O)c1[nH]c(=O)[nH]c(=O)c1F	.	.	.	0.012µM	0.0033µM	?
CC1Cc2ccccc2N1Cc1cc(=O)n2ccsc2n1 (configuration not stated)	22µM	.	.	?	13µM	?
CC1=NN(c2ccccc2)C(=O)/C1=C/C=C/C=C/N(C)C	.	.	.	.	.	?
CCOc1ccc(N(CC)S(=O)(=O)c2cc(Br)cc3c2N(C(C)=O)C(C)C3)cc1 (configuration not stated)	.	/	-63	/	/	/
COc1cc2c(c(OC)c1OC)-c1ccc(O)c(=O)cc1C(NC(C)=O)CC2 (configuration not stated)	.	.	/	.	.	.
CCOC(=O)C1(CCOc2ccccc2)CCN(Cc2cc(OC)c(O)c(OC)c2)CC1	40µM	.	.	?	.	.
CCc1ccccc1N1C(=O)CC(Sc2nccc(C)n2)C1=O (configuration not stated)	40µM	.	.	.	?	.
CN(C)C(=O)COC(=O)Cc1ccc(OC(=O)c2ccc(N=C(N)N)cc2)cc1	/	/	/	.	?	/
N#CC1=C(N)C2=CCCC[C@H]2[C@H](c2cccc(F)c2)C1(C#N)C#N	?	.	.	?	?	?
CCn1c(=O)c(C(=O)CN2c3ccccc3CC2C)c(N)n(Cc2ccccc2)c1=O (configuration not stated)	.	.	.	?	?	?
CN(C(=O)c1ccc(F)cc1)c1ccc(OCC(=O)Nc2ccccc2C(=O)O)cc1	/	.	?	/	/	.
O=C(CCC(=O)Nc1ccc(Br)cc1)N/N=C/c1ccccc1O	.	.	-65.6	?	?	?
COc1ccccc1CNCC(O)(c1ccc(F)cc1)c1ccc(F)cc1	.	.	.	3.7µM	4.65µM	?
O=C(NCC(=O)N1CCN(S(=O)(=O)c2ccccc2F)CC1)c1ccc(Br)o1	?	.	.	.	.	.
